Assay results: PubChem BioAssay AID1159580 (chemical genetic matrix, 2015)
In all, about 5,500 compounds went through this assay and about 2,000 (36%) were called active. Inconclusive results (about 18%) are left out. Cut-off read from the data, not from the text of the source: active = normalized growth mostly below about 0.91 (no sharp cut-off); inconclusive = no clear call, values can overlap the other calls; inactive = mostly above about 0.92. The list shows a part of the results.

Assay: chemical genetic growth profiling, strain panel (AID 1159580);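 note: tested at 20 µM; growth read once vehicle control cultures reached saturation at 30 °C; 1 = growth at the plate median or of vehicle wells; lower values mean less growth of the strain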
Conditions: growth OD

Measured: normalized growth

C=NC(C(=O)NC1C(=O)N2C1SC(C)(C)C2C(=O)O)c1ccccc1 (configuration not stated)
inactive: S. cerevisiae deletion strains, locus YJR075W, strain HOC1, hits give low values 0.991 | S. cerevisiae deletion strains, locus YKL009W, strain mrt4, hits give low values 1.02 | S. cerevisiae deletion strains, locus YKL068W, hits give low values 1.02 | S. cerevisiae deletion strains, locus YKL085W, strain MDH1 (second series), hits give low values 1.04 | S. cerevisiae deletion strains, locus YKL085W, strain MDH1, hits give low values 1.04 | S. cerevisiae deletion strains, locus YKL160W, strain elf1, hits give low values 0.98 | S. cerevisiae deletion strains, locus YKL190W, strain CNB1, hits give low values 1.01 | S. cerevisiae deletion strains, locus YKR001C, strain vps1, hits give low values 1.02 | S. cerevisiae deletion strains, locus YKR026C, strain gcn3, hits give low values 0.999 | S. cerevisiae deletion strains, locus YKR091W, strain srl3, hits give low values 0.999 | S. cerevisiae deletion strains, locus YLL001W, strain dnm1, hits give low values 0.943 | S. cerevisiae deletion strains, locus YLL026W, hits give low values 1.01 | S. cerevisiae deletion strains, locus YLL041C, strain sdh2, hits give low values 0.996 | S. cerevisiae deletion strains, locus YLR027C, strain aat2, hits give low values 1.02 | S. cerevisiae deletion strains, locus YLR039C, strain RIC1, hits give low values 1.03 | S. cerevisiae deletion strains, locus YLR058C, strain SHM2, hits give low values 1.01 | S. cerevisiae deletion strains, locus YLR102C, strain apc9, hits give low values 1.02 | S. cerevisiae deletion strains, locus YLR113W, strain HOG1, hits give low values 1.01 | S. cerevisiae deletion strains, locus YLR221C, strain rsa3, hits give low values 1.06 | S. cerevisiae deletion strains, locus YLR258W, strain gsy2, hits give low values 1.01 | S. cerevisiae deletion strains, locus YLR262C, strain YPT6 (second series), hits give low values 1.01 | S. cerevisiae deletion strains, locus YLR262C, strain YPT6, hits give low values 1.06 | S. cerevisiae deletion strains, locus YLR268W, strain sec22, hits give low values 1.01 | S. cerevisiae deletion strains, locus YLR320W, strain mms22, hits give low values 1.07 | S. cerevisiae deletion strains, locus YLR330W, strain CHS5, hits give low values 1.01 | S. cerevisiae deletion strains, locus YLR342W, strain FKS1 (second series), hits give low values 1.03 | S. cerevisiae deletion strains, locus YLR342W, strain FKS1, hits give low values 1.02 | S. cerevisiae deletion strains, locus YLR357W, strain rsc2, hits give low values 0.912 | S. cerevisiae deletion strains, locus YLR370C, strain arc18, hits give low values 1.01 | S. cerevisiae deletion strains, locus YLR371W, strain rom2, hits give low values 1.02 | S. cerevisiae deletion strains, locus YLR384C, strain iki3, hits give low values 0.999 | S. cerevisiae deletion strains, locus YLR418C, strain cdc73, hits give low values 1.02 | S. cerevisiae deletion strains, locus YML016C, strain PPZ1, hits give low values 1.01 | S. cerevisiae deletion strains, locus YML032C, strain rad52, hits give low values 1.02 | S. cerevisiae deletion strains, locus YML120C, strain ndi1, hits give low values 0.972 | S. cerevisiae deletion strains, locus YML124C, strain tub3, hits give low values 1.01 | S. cerevisiae deletion strains, locus YMR058W, strain fet3, hits give low values 0.987 | S. cerevisiae deletion strains, locus YMR078C, strain ctf18, hits give low values 1.01 | S. cerevisiae deletion strains, locus YMR125W, strain sto1, hits give low values 0.929 | S. cerevisiae deletion strains, locus YMR129W, hits give low values 1 | S. cerevisiae deletion strains, locus YMR205C, strain PFK2, hits give low values 0.982 | S. cerevisiae deletion strains, locus YMR223W, strain ubp8, hits give low values 1.02 | S. cerevisiae deletion strains, locus YMR231W, strain pep5, hits give low values 1.01 | S. cerevisiae deletion strains, locus YMR263W, strain SAP30, hits give low values 1.01 | S. cerevisiae deletion strains, locus YMR307W, strain GAS1, hits give low values 0.993 | S. cerevisiae deletion strains, locus YNL067W, strain RPL9B, hits give low values 0.996 | S. cerevisiae deletion strains, locus YNL071W, strain lat1, hits give low values 0.998 | S. cerevisiae deletion strains, locus YNL128W, strain TEP1, hits give low values 1 | S. cerevisiae deletion strains, locus YNL153C, strain GIM3, hits give low values 1.01 | S. cerevisiae deletion strains, locus YNL183C, strain NPR1, hits give low values 0.944 | S. cerevisiae deletion strains, locus YNL209W, strain ssb2, hits give low values 0.994 | S. cerevisiae deletion strains, locus YNL233W, strain BNI4, hits give low values 1.02 | S. cerevisiae deletion strains, locus YNL248C, strain rpa49, hits give low values 0.975 | S. cerevisiae deletion strains, locus YNL250W, strain rad50, hits give low values 1.01 | S. cerevisiae deletion strains, locus YNL271C, strain bni1, hits give low values 1.02 | S. cerevisiae deletion strains, locus YNL298W, strain CLA4, hits give low values 1.02 | S. cerevisiae deletion strains, locus YNL307C, strain MCK1, hits give low values 1.02 | S. cerevisiae deletion strains, locus YNL322C, strain KRE1 (second series), hits give low values 0.991 | S. cerevisiae deletion strains, locus YNL322C, strain KRE1, hits give low values 1.01 | S. cerevisiae deletion strains, locus YNR049C, strain mso1, hits give low values 0.998 | S. cerevisiae deletion strains, locus YNR052C, strain pop2, hits give low values 1.02 | S. cerevisiae deletion strains, locus YOL006C, strain TOP1, hits give low values 1.05 | S. cerevisiae deletion strains, locus YOL012C, strain htz1 0.974 | S. cerevisiae deletion strains, locus YOL147C, strain pex11, hits give low values 1.01 | S. cerevisiae deletion strains, locus YOR001W, strain rrp6, hits give low values 1.03 | S. cerevisiae deletion strains, locus YOR061W, strain CKA2, hits give low values 1.02 | S. cerevisiae deletion strains, locus YOR069W, strain VPS5, hits give low values 1.01 | S. cerevisiae deletion strains, locus YOR070C, strain gyp1, hits give low values 1.03 | S. cerevisiae deletion strains, locus YOR080W, strain dia2, hits give low values 1 | S. cerevisiae deletion strains, locus YOR083W, strain WHI5, hits give low values 0.989 | S. cerevisiae deletion strains, locus YOR106W, strain vam3, hits give low values 0.947 | S. cerevisiae deletion strains, locus YOR136W, strain idh2, hits give low values 1.02 | S. cerevisiae deletion strains, locus YOR144C, strain elg1, hits give low values 1.01 | S. cerevisiae deletion strains, locus YOR184W, strain ser1, hits give low values 1.05 | S. cerevisiae deletion strains, locus YOR231W, strain MKK1, hits give low values 1 | S. cerevisiae deletion strains, locus YOR265W, strain rbl2, hits give low values 1 | S. cerevisiae deletion strains, locus YOR270C, strain vph1, hits give low values 0.993 | S. cerevisiae deletion strains, locus YOR290C, strain snf2, hits give low values 0.95 | S. cerevisiae deletion strains, locus YOR316C, strain cot1, hits give low values 1.01 | S. cerevisiae deletion strains, locus YPL051W, strain arl3, hits give low values 1 | S. cerevisiae deletion strains, locus YPL055C, strain LGE1, hits give low values 1.02 | S. cerevisiae deletion strains, locus YPL078C, strain atp4, hits give low values 0.957 | S. cerevisiae deletion strains, locus YPL106C, strain sse1, hits give low values 0.983 | S. cerevisiae deletion strains, locus YPL240C, strain hsp82, hits give low values 1.01 | S. cerevisiae deletion strains, locus YPL241C, strain CIN2, hits give low values 1.01 | S. cerevisiae deletion strains, locus YPL256C, strain CLN2, hits give low values 0.994 | S. cerevisiae deletion strains, locus YPR119W, strain clb2, hits give low values 1 | S. cerevisiae deletion strains, locus YPR141C, strain kar3, hits give low values 1.01 | S. cerevisiae deletion strains, locus YPR163C, strain tif3, hits give low values 1.02 | S. cerevisiae deletion strains, locus YPR167C, strain met16, hits give low values 1.02 | S. cerevisiae deletion strains, strain wtn01, hits give low values 1.01 | S. cerevisiae strains, strain wild type, hits give low values 1.01
